Assay outcomes (PubChem)
HCV inhibitor: qHTS Assay for Inhibitors of Hepatitis C Virus (HCV); Huh7.5.1 HCVcc-Cre infection, luciferase reporter, 44 h; Potency, µM (titrated, usually from 41.8 µM), for the others: top-dose activity change, negative = inhibition, most hits filed as inhibitors; hit rate 3.4% among 340,000
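Cells seeded at 1,000/well and cultured 4 h, then compounds added followed by HCVcc-Cre virus (~0.5 moi). After 44 h further culture, luciferase substrate was added, plates held 15 min at room temperature, and luminescence read for 15 sec.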
Pf growth 48h: Primary qHTS for delayed death inhibitors of the malarial parasite plastid, 48 hour incubation; Potency, µM (doses to about 28.7 µM), for inactives: at the top dose activity change, negative = inhibition, actives largely listed as inhibitors; AID 504832, 2011; hit rate 5.9% among 310,000; P. falciparum luciferase growth in erythrocytes, 48 h
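Luminescence readout; reporter = integrated firefly luciferase in P. falciparum. RBC culture at 2% hematocrit, 0.1% parasitemia final, 37 C/5% CO2; decreased signal taken as growth inhibition.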
AMA1 RON2 block: qHTS for Inhibitors of AMA1-RON; Towards Development of Antimalarial Drug Lead: Primary Screen; Plasmodium falciparum AMA1 (3D7) - RON2 peptide interaction; AlphaScreen AMA1-biotinylated RON2 peptide binding; Potency, µM (top dose mostly 58.2 µM), without a hit: at the top dose activity change, negative = inhibition, hits mostly inhibitors; hit rate 0.2% among 360,000; AID 720542, 2013;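 further: 0% = vehicle wells and -100% = peptide control; nearly all actives have a fitted effect of over 45% in size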
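AMA1 (3D7) with his tag at 25 nM final met compounds first, then biotinylated RON2 peptide at 25 nM; detection used donor plus acceptor beads, 10 µg/mL apiece, read by AlphaScreen after 30 min at room temperature.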
Pf growth 96h: Primary qHTS for delayed death inhibitors of the malarial parasite plastid, 96 hour incubation; P. falciparum luciferase reporter growth, 96 h; Potency, µM (series often up to 28.7 µM), for the others: top-dose activity change, negative = inhibition, actives largely listed as inhibitors; hit rate 6.9% among 320,000; AID 504834, 2011
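Infected RBCs, 2% Hct / 0.05% parasitemia final; luciferase-reporter P. falciparum; cpd 96 h, 37 C, 5% CO2; luciferase detection reagent; luminescence.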
The depositor's hits bear a star; ? = inconclusive; nt = no result given; [ ] = dose if it differs, or a comment. Rows were chosen to be rich in hits. Some 11% of all compounds tested hit in one or more screens of this group. The call rests on the fitted dose curve; in most records, active means well fitted curve in the direction sought with a large enough effect; inconclusive means small, poorly fitted or top-dose-only effect, or another doubt; inactive means no such curve, though single readings can be large; an effect the other way counts as inactive or inconclusive. Unless noted, on the % scale 0 is the no-effect control and ±100 the full control effect; potency means the concentration at half of the fitted maximal effect.

SMILES	HCV inhibitor	Pf growth 48h	AMA1 RON2 block	Pf growth 96h
Cc1cccc(C(=O)N2N=C(c3ccc(NS(C)(=O)=O)cc3)CC2c2cccs2)c1 (stereo not given)	?	8.28µM*	-1.6%	?
COc1ccc(NC(=O)CN2C(=O)COc3ccc(C)cc32)cc1	-0.3%	25.2%	-2.2%	?
COc1ccccc1CNC(=O)C1(C)CCN1Cc1ccc2ccccc2c1 (stereo not given)	nt	nt	-17.6%	nt
Fc1ccc(-c2cc3nc4c(c(N5CCOCC5)n3n2)CCCC4)cc1	?	10.4µM*	14.4%	-6.5%
NC(=O)c1cccc(-c2cnc(N)c(C(=O)c3cccnc3)n2)c1	?	nt	10.2%	nt
O=C(CCN1C(=O)c2ccccc2C1=O)C1=NN[C@@H]2C(=O)N(c3ccc4c(c3)OCO4)C(=O)[C@H]12	17.9%	36.5%	9.0%	5.4%
CC(C)c1ccc(-c2c(C#N)c(N)nc(SCC(=O)N3CCCCCC3)c2C#N)cc1	9.1%	nt	9.4%	5.22µM*
C=CCSc1nnc(NC(=O)CCNC(=O)c2ccccc2Cl)s1	nt	nt	-4.6%	nt
Clc1ccc(CS[C@@H](Cn2ccnc2)c2ccc(Cl)cc2Cl)cc1	nt	5.1µM*	nt	2.28µM*
Cc1ccc(-n2c(CCc3ccccc3)n[nH]c2=S)cc1C	-2.4%	?	61.4%	68.3%
N#CCCn1cc(C(=O)N2CCOCC2)c(-c2ccc3c(c2)OCCO3)n1	10.8%	10.6%	20.6%	72.9%
O=C(COc1cccc2cccnc12)NNC(=S)Nc1ccccc1	nt	-22.2%	nt	0.657µM*
CC(=O)N1N=C(c2ccccc2)CC1c1ccccc1 (stereo not given)	-0.7%	3.2%	5.0%	?
COc1ccc(Br)cc1CNC(=O)CCCc1cn(C)c2ccccc12	?	-7.0%	?	11.7µM*
Cc1ccc(N2CCN(S(=O)(=O)c3ccc4oc(=O)ccc4c3)CC2)cc1Cl	-18.9%	27.6%	4.3%	-17.0%
O=C(CCN1CCN(c2ccccc2)CC1)Nc1ccc(Cl)cc1	1.4%	-4.7%	-24.5%	3.7µM*
COc1ccc(C(=O)NCC(c2cccs2)N2CCc3ccccc32)c(OC)c1 (stereo not given)	?	10.4µM*	-18.2%	5.22µM*
Cc1cccn2c(=O)c3c(nc12)N1CCCCCC1C1(C3)C(=O)N(C)C(=O)N(C)C1=O (stereo not given)	17.6%	?	-7.3%	2.62µM*
Cc1ccc2nc(N3CCN(c4ccccc4F)CC3)c(C=O)c(=O)n2c1	4.0%	31.6%	-4.7%	5.7%
N=c1c(C(=O)NCC2CCCO2)cc2c(=O)n3ccccc3nc2n1C1CCCC1 (stereo not given)	-24.2%	-11.7%	6.0%	-12.6%
COC(=O)c1ccc(-c2sc3nc(N4CCOCC4)c4c(c3c2N)CCCC4)o1	?	9.1%	12.2%	9.28µM*
Cc1ccc(S(=O)(=O)N/N=C\c2ccc([N+](=O)[O-])o2)cc1C	8.2%	-7.6%	-5.1%	4.15µM*
Cc1ccc(-n2nnnc2-c2cnc(-c3cccnc3)nc2C(F)(F)F)cc1	10µM*	nt	-1.4%	?
N/C(=N\c1nc(CSc2ccc(Cl)cc2)cc(=O)[nH]1)Nc1ccccc1C(F)(F)F	6.3%	13.1µM*	0.0%	?
CCCCN(C(=O)c1c(CC)noc1C)c1c(N)n(CCC)c(=O)[nH]c1=O	33.7%	?	18.0%	22.5%
SMILES	HCV inhibitor	Pf growth 48h	AMA1 RON2 block	Pf growth 96h
COC(=O)c1cnn(-c2ccccc2)c1/C=N/NC(=S)Nc1ccc(Cl)cc1	?	?	21.3%	-15.3%
COc1ccc(Cl)cc1C(=O)NCC(c1ccco1)N1CCCC1 (stereo not given)	?	?	-9.9%	4.15µM*
CC(=O)N(CCc1cccc(C)c1)Cc1cc2cc(C)ccc2[nH]c1=O	-5.3%	-3.9%	0.0%	251.2%
O=C(CCNC(=O)c1ccc(Cl)cc1)NCC(c1ccco1)N1CCCC1 (stereo not given)	-17.0%	11.7µM*	14.4%	?
CC(C)(C)n1nnnc1C(c1cccs1)N(Cc1ccccc1)Cc1ccco1 (stereo not given)	11.2µM*	13.1µM*	0.0%	21.2%
Cn1nnnc1SCC(=O)N1c2ccccc2Sc2ccccc21	-33.5%	-18.3%	4.1%	?
COc1cc(OC)cc(C(=O)Nc2ccc3c(c2)CCCN3C(=O)c2cccs2)c1	14.1µM*	?	-0.1%	?
CC(=O)Nc1nonc1-c1nc2ccccc2n1Cc1nnc(C)o1	4.6%	3.0%	-0.9%	-11.1%
CCOc1ccc(CCNC(=O)C2CC(=O)N(c3ccc4c(c3)OCCO4)C2)cc1OCC (stereo not given)	?	?	-2.3%	3.29µM*
COC(=O)C1=CN(C(C)C)C=C(C(=O)OC)C1c1cccc(OC)c1	40.3%	?	44.3%	121.8%
COc1ccc(OCC(O)CNS(=O)(=O)c2cccc(Cl)c2)cc1 (stereo not given)	-19.4%	-38.2%	-10.8%	?
CN(C)C(=O)c1c(C(F)(F)F)nn(C)c1Cl	-21.1%	-8.1%	13.3%	-3.5%
O=C(COC(=O)c1ccc(OC(F)F)cc1)NCCC1=CCCCC1	-4.3%	-11.6%	5.4%	17.0%
CNCCCC12CCC(c3ccccc31)c1ccccc12	?	11.7µM*	-1.8%	?
O=c1[nH]c2ccc(S(=O)(=O)N3CCCCC3)cc2[nH]c1=O	13.6%	-26.6%	-0.8%	?
O=c1[nH]nc(Sc2ccccc2)c(=S)[nH]1	nt	nt	96.3%	nt
O=C(CCc1ccncc1)NC1CCCc2c1cnn2-c1ccc(F)cc1F (stereo not given)	12.6µM*	14.6%	-7.9%	?
O=C(Nc1ccc2ccccc2c1)N1CCN(c2ncccc2C(F)(F)F)CC1	?	?	-1.5%	?
CC(=O)NC(C)c1nc2ccccc2n1CC(=O)NC(C)CCc1ccccc1 (stereo not given)	-0.6%	-6.3%	7.0%	?
COc1ccc(C(=O)C[n+]2ccc3c(c2)nc(-c2cc(OC)c(OC)cc2OC)n3C)cc1	17.4%	3.29µM*	-13.5%	1.04µM*
CCC(C)OC(=O)C1=C(C)O[C@]23OC(N)=C(C#N)[C@]12C(=O)c1ccccc13 (stereo not given in full)	13.8%	?	4.0%	-28.4%
CCCCN1C(=O)NC(=O)C2(Cc3c(nc4c(C)cccn4c3=O)N3CCc4ccccc4C32)C1=O (stereo not given)	?	9.28µM*	-1.5%	0.0%
O=C1[C@@H](Oc2ccccc2)[C@@H](c2cccnc2)N1c1ccccc1	35.5µM*	nt	-12.5%	nt
CN(Cc1ccc(OC(F)F)cc1)C(=O)c1cccc(S(=O)(=O)N2CCN(Cc3ccccc3)CC2)c1	5.62µM*	nt	23.0%	nt
CCn1c(CN2CCN(c3cccc(C)c3C)CC2)n[nH]c1=S	-12.3%	5.5%	38.1%	?
O=C1CSC(c2cn(-c3ccccc3)nc2-c2ccc3c(c2)OCCO3)N1CCN1CCOCC1 (stereo not given)	-16.6%	8.28µM*	-2.2%	1.7%
Cc1cc(C)c2c(N=NN3CCOCC3)[nH]nc2n1	-3.5%	7.5%	9.2%[2.32 µM]	4.65µM*
O=C1NCN(c2ccccc2)C12CCN(CCCC(c1ccc(F)cc1)c1ccc(F)cc1)CC2	?	1.9µM*	-10.7%	3.7µM*
COc1cc(NC(=O)CCc2c(C)noc2C)c(Cl)cc1C(=O)O	-0.1%	nt	-11.7%	nt
